# Data reported in ChEMBL document CHEMBL4513216, “Probing the Open Global Health Chemical Diversity Library for Multistage-Active Starting Points for Next-Generation Antimalarials” (ACS Infect Dis, 2020).
# In all, about 69,000 compounds went through this assay and about 8,600 (12%) showed an effect of 50% or more. Only a selection was taken, and strong results are over-represented in it overall.
# System: Plasmodium berghei
# Test: Screen against P. berghei liver stage (PbLuc), transformed with Luciferase, at 10uM
# Format: functional, HepG2
# Conditions: tested at 10 uM
row,SMILES,INHIBITION
1,COc1ccc(OC)c2c(C)cc(N(C)CCCO)nc12,51.1%
2,CCc1nnc(CN2CCN(C(C)=O)CC2)o1,9.65%
3,c1cc(CNCc2ccnc(N3CCCC3)c2)c2c(c1)OCO2,-17.2%
4,O=C1CSC(C(F)(F)F)c2c(O)nn(C3CCCCC3)c2N1 (stereo not drawn),38.1%
5,Cc1ncnc2c1CCN(CC(=O)N(C)C)CC2,53%
6,COCCNC(=O)NC1CCN(c2cnn(C)c2)C1 (stereo not drawn),16%
7,CC(CCNC(=O)NCCc1ccncc1)c1ccccc1 (stereo not drawn),55.9%
8,O=C(c1ccccc1)N1C[C@H]2CC[C@@H](C1)N(Cc1cc(F)ccc1Cl)C2,25%
9,Cc1ccc(S(N)(=O)=O)cc1C(=O)NC1CCCC1,12.2%
10,CCCc1nc(N(C)CCc2noc(C(C)C)n2)c2cnn(C)c2n1,42.3%
11,Cc1ccc(-c2nc(CN3CC(n4nc(C)cc4C)C3)no2)cc1,1.86%
12,CC(C(=O)Nc1ccon1)n1ccc(C(F)(F)F)n1 (stereo not drawn),15.1%
13,COCCc1noc(CN2CCCC2c2c(C)nn(C)c2Cl)n1 (stereo not drawn),5.9%
14,Cc1ccc(N2CCc3ncnc(C4CC4)c3CC2)nn1,58.4%
15,CC(c1nc(C(C)(C)C)no1)N1CCN(c2ccc(C#N)cn2)CC1 (stereo not drawn),23.9%
16,COCCOCC(C)NC(=O)COc1nn(C)c2nc(C)cc(C)c12 (stereo not drawn),9.63%
17,Cc1nc(-c2ccc(S(=O)(=O)N3CCCCC3)cc2)co1,6.09%
18,COCc1ccccc1C(=O)N(C)Cc1ncc(C)c(OC)c1C,50.1%
19,O=C(c1cccnc1)N1CCC2(CC1)CNc1c(F)cccc12,40.5%
20,CCC(C)(CC(=O)OC)NCc1cc(C)on1 (stereo not drawn),56.6%
21,c1cncc(C2COC3(CCN(CC4CC4)CC3)C2)c1 (stereo not drawn),-18.2%
22,Cn1nnc2c1CCN(CC1CC1)C2COCC1CC1 (stereo not drawn),38.5%
23,O=C(NCC(O)c1ccc(F)c(F)c1)c1cccnc1O (stereo not drawn),36.8%
24,CN1C(=O)CC(c2cnn(C)c2)C12CCN(CC1CCOCC1)CC2 (stereo not drawn),-9.74%
25,CCC(CO)N(Cc1cccs1)C(=O)Cc1ccncc1 (stereo not drawn),41.4%
26,O=C(C1CCOCC1)N1CC[C@H](O)[C@@H]1Cc1cccnc1,37.6%

row,SMILES,INHIBITION
1,O=C1CCCC2=Nc3nonc3NC(c3cccc(F)c3F)C12 (stereo not drawn),4.66%
2,COCCn1cc2c(n1)C(CNC(=O)c1cc(C)[nH]c1C)OCC2 (stereo not drawn),23.6%
3,Cc1occc(=O)c1OCC(=O)N1CCc2ccccc2C1,-8.04%
4,CN(C)c1ccc(C(=O)Nc2ccn(CCc3ccncc3)n2)cn1,-17.7%
5,CC1CCN(S(=O)(=O)N2CCC(Oc3cnccn3)CC2)CC1,19.6%
6,O=C(NCC1(O)CCOCC1)c1ccn(-c2ccccc2F)n1,-14.9%
7,O=C(CCn1cc(Cl)cn1)N1CCCC(O)(CO)CC1 (stereo not drawn),-15.6%
8,Cc1cccc(NC(=O)c2csc(NCC(C)C)n2)n1,-27.5%
9,Cc1nn(C)c(C)c1-c1cnc(C2CCCN(C)C2)cn1 (stereo not drawn),-28.6%
10,COc1ccc(CCC2CCCCN2)cc1 (stereo not drawn),49.6%
11,COC(=O)CN(C(=O)c1ccc(-n2ccnc2)cc1)C1CCCC1,0.566%
12,COc1ccc(Cc2noc(C3=NN(C)C(=O)CC3)n2)cc1OC,53.8%
13,O=C(c1cccc2c1OCO2)N1CCCC(n2cccn2)C1 (stereo not drawn),28.5%
14,Cc1ccc(CNC(=O)C2CCNC(=O)C2)c(OCCC(C)C)c1 (stereo not drawn),58.4%
15,c1cnc(N2C[C@H]3CCC[C@@H](CN4CCCC4)[C@H]3C2)nc1,9.97%
16,O=C1NCC2(CCCN(C(=O)c3csc(-c4cccs4)n3)C2)O1 (stereo not drawn),22%
17,CCS(=O)(=O)N1CCc2nc(C3CCN(C(=O)C4CC4)C3)nc(O)c2C1 (stereo not drawn),30.4%
18,CCC1CN(CC(=O)NCCC#N)CCO1 (stereo not drawn),52.6%
19,Cc1cccc(NC(=O)c2cncc(C3CCNCC3)n2)n1,15.5%
20,CC(C)(C)OC(=O)N1CCC(C(=O)NCc2ccccc2)C1 (stereo not drawn),-10.3%
21,CCN(CC(C)C#N)C(=O)CNc1cc(Cl)ccc1C(N)=O (stereo not drawn),17.5%
22,COc1ccccc1N1CCC(CNS(=O)(=O)c2cccs2)C1 (stereo not drawn),6.31%
23,CN1CCc2[nH]nc(C(=O)N3CCC4(CCCO4)CC3)c2C1,71.2%
24,CNC(=O)[C@@]12CCCN(c3ncccn3)[C@@H]1CN(C)C2,-17.4%
25,CNCc1n[nH]c(=O)n1CC1CCCCC1,23.9%
26,CSCCC(=O)N1CCC(CCC(=O)NCC2CCCO2)CC1 (stereo not drawn),8.51%

row,SMILES,INHIBITION
1,Cc1ccc(N2CCCC3(COCCN(c4ncccn4)C3)C2)nn1 (stereo not drawn),-37.9%
2,COCCN1CCC(c2ncc(C(=O)N3CCOCC3)c(C)n2)CC1,-2.09%
3,CN(CCCc1cnn(C)c1)Cc1cc2n(n1)CCCN(C)C2,65.7%
4,CN(C)C(=O)c1cnc2n1CCN(Cc1ccccc1)C2,9.67%
5,CCCOCC(=O)NC1CCc2nc(C)cn2C1 (stereo not drawn),1.58%
6,CCC1CN(C)c2ccccc2CN1CCn1cncn1 (stereo not drawn),40.6%
7,CCNC(=O)c1cc(OC)c2cc(F)cc(C)c2n1,-8.41%
8,CCN1CC(c2ccccc2)CC2(CCN(Cc3ncc[nH]3)CC2)C1 (stereo not drawn),42.1%
9,O=C1NC2(CCCCC2)c2nnnn2-c2ccc(Br)cc21,42.4%
10,Cn1c(SCC(O)COCc2ccc(Cl)cc2)nnc1C1CC1 (stereo not drawn),-18.6%
11,Cn1ccnc1CC1CCCN(Cc2noc(C3CC3)n2)C1 (stereo not drawn),9.14%
12,CCc1ccccc1Nc1noc2c1CN(C(=O)C1CCCO1)CC2 (stereo not drawn),-9.32%
13,NC(=O)Cn1c(CO)cnc1SCC(=O)NCc1ccccc1,15%
14,N#Cc1ccc(OC2CCN(C(=O)c3ccc(Br)o3)CC2)nc1,-0.532%
15,CCn1cnnc1CNC(=O)N1CCN(c2nccs2)CC1,27.8%
16,N#Cc1cccnc1N1CCCN(C(=O)CCn2cncn2)CC1,14.1%
17,COc1ccccc1CN(Cc1cccnc1)Cc1c[nH]c(C)n1,12%
18,Cc1ccc(C2(O)CCN(C(=O)CCn3c(C)cccc3=O)CC2)nc1,28.7%
19,CCc1ncc(C(=O)NCCNC(=O)Cc2ccc(F)cc2)s1,-49.7%
20,Cc1ccc(CC(=O)N2CCOCC2c2c(C)n[nH]c2C)cc1 (stereo not drawn),67.5%
21,CN1CCN(CCNC(=O)c2sccc2C2CC2)CC1,31.6%
22,Cc1cccc(C(CNC(=O)NCc2cc[nH]n2)N2CCOCC2)c1 (stereo not drawn),35.95%
23,O=C(CCCc1nc(C2CC2)no1)N1CCCC(c2ccn[nH]2)C1 (stereo not drawn),52.6%
24,Cc1noc(C(C)N(C)Cc2ccco2)n1 (stereo not drawn),-33.4%
25,c1ccc(COC[C@@]23CCC[C@@H]2CN(Cc2ccccn2)C3)nc1,-7.94%
26,CCc1nc(C2CCCN2C(=O)c2ccc(N3CCCC3)nn2)no1 (stereo not drawn),23.5%

row,SMILES,INHIBITION
1,Cc1cc(C2CCCN(CC(=O)N3CCCc4ccccc43)C2)n[nH]1 (stereo not drawn),19.9%
2,Cc1cnc(N2CCCn3c(nnc3CN(C)C(C)C)C2)nc1,-19.2%
3,CCc1nc(C2CCCN(C(=O)CC3CCOCC3)C2)no1 (stereo not drawn),-2.19%
4,Cc1nc(CCNC(=O)c2cc(C(C)C)nn2C)sc1C,81%
5,CCOc1ccccc1C(CC(=O)Nc1ccccn1)NC(C)=O (stereo not drawn),-10.45%
6,Cc1nc2n(n1)CC(Nc1cc(C(F)(F)F)nc3ncnn13)CC2 (stereo not drawn),-29.2%
7,CS(=O)(=O)N1CCC(CNC(=O)c2cnccn2)CC1,43.8%
8,CC(C)c1nc2c(n1C)CCN(CCCOc1ccc(C#N)cc1)C2,-2.53%
9,CC(C)c1nnc2n1CCN(C(C)c1nnc(-c3cccs3)o1)C2 (stereo not drawn),21.1%
10,Cc1csc(N2CCN(Cc3ccccn3)CC2)n1,34.2%
11,O=C(CNC(=O)c1ccc(Cl)cc1)Nc1nccs1,14.5%
12,c1ccn(Cc2nnc3n2CCCN(Cc2ccoc2)C3)c1,-13.1%
13,Cc1ccc(CNC(=O)CN(CCC(N)=O)c2ccc(F)cc2)cc1,16%
14,Fc1cccc2ncnc(NCCCc3ccncc3)c12,73%
15,COCCN1C[C@@H](C)[C@@]2(COCCN(C(=O)Cc3ccccc3)C2)C1,-8.94%
16,CC(CNC(=O)c1ccn(-c2ccc(F)cc2)n1)Cn1cccn1 (stereo not drawn),39.6%
17,CC(=O)Nc1ccccc1Sc1nc(Br)nn1C,5.58%
18,c1csc(N2[C@H](Cn3cncn3)C[C@@H]3CNCC[C@@H]32)n1,-86.4%
19,O=C(Nc1ccc(N2CCOCC2)nc1)N1CCc2sccc2C1,-17.9%
20,Cc1ccc(F)cc1C(=O)N1CCOCC12CCCC2,69.1%
21,Cc1ccccc1CSc1nc(N)cc(N2C[C@H](O)[C@@H](N(C)C)C2)n1,58.2%
22,CC(C)N(C)C(=O)C1=NOC2(CCN(C(=O)c3ccncc3)C2)C1 (stereo not drawn),3.47%
23,Cc1cc(SC(C)(C)C)ccc1NC(C)C(=O)NC(N)=O (stereo not drawn),65.7%
24,CCn1cc(NC(=O)N2CCN(CCSc3ccccc3)CC2)cn1,-32.35%
25,Cc1cc(C(=O)NCc2cccn2C)nn1C,9.55%
